Reference: PubChem BioAssay (Tox21)
Records with an inconclusive call do not appear. Values without a mark were called inactive. The source made the active and inactive calls. Calls follow the shape of the dose curve; as a rule, active = well fitted activation curve with a large enough effect in the repeat runs; inconclusive = weak or mixed curves, or effect the other way; inactive = no such curve, though single readings can be large or run the other way.

test: qHTS assay to identify small molecule agonists of the estrogen related receptor signaling pathway with the pleiotropic PPARgamma coactivator (PGC) from Tox21 10K library (AID 1224842); settings: PGC/ERR reporter cell line, luciferase ONE-Glo, 18 h; series mostly up to 92.4 µM; activation: at the top concentration; also: nearly all actives have a fitted effect of over 15% in size
From the text: National Center for Advancing Translational Sciences [NCATS] NIH Chemical Genomics Center [NCGC] U.S. Environmental Protection Agency [EPA] National Institutes of Environmental Health Sciences [NIEHS] National Toxicology Program [NTP] Assay overview: Estrogen related receptors (ERRs), the first orphan nuclear receptors discovered, play an important role in the control of cellular energy metabolism. ERRs are required for high-energy production in response to the environmental challenges. The pleiotropic PPARgamma coactivator (PGC) is a major partner of ERR and a key regulator in energy homeostasis. Together they have been implicated in the etiology of metabolic disorders such as Type 2 diabetes and metabolic syndrome. ERR-alpha was also identified as an adverse marker for breast cancer progression; ERR-alpha-positive tumors have a poor prognosis. To screen and to identify environmental compounds that perturb the PGC/ERR signaling pathways could provide valuable information for potential therapeutic or preventive measures in the treatment of metabolic disease. For identifying PGC/ERR agonists, PGC/ERR cell line (provided by NTP) has been used to screen Tox21 10K library.
Assay Protocol Summary: The PGC/ERR cells were dispensed at 2,000 cells/5 ul/well in 1536-well white plates using a Multidrop dispenser. After the assay plates were incubated at a 37 C/5% CO2 incubator for 6 hours, 23 nL of compounds dissolved in DMSO, positive and negative controls or DMSO only was transferred to the assay plate by a pin tool. The plates were incubated at 37 C for 18 hours. 4 ul/well of One-Glo reagent was added into the assay plates using a Flying Reagent Dispenser. After 30-minute incubation at room temperature, the luminescence intensity in the plates was measured using a ViewLux plate reader.
% is scaled to controls: 0 for no effect and ±100 for the full control effect.

| Compound | activation | outcome |
| --- | --- | --- |
| CO[C@]12C[C@@H](COC(=O)c3cncc(Br)c3)CN(C)[C@@H]1Cc1cn(C)c3cccc2c13 | 0.28% [at 42.5 µM] |  |
| CCSC(=O)N(CC(C)C)CC(C)C | 2.32% |  |
| CC(=O)Nc1ccc(S(N)(=O)=O)cc1 | 3.11% |  |
| COc1ccc2c(c1)c(CC(=O)OCC(=O)O)c(C)n2C(=O)c1ccc(Cl)cc1 | -1.63% [at 42.5 µM] |  |
| Cc1cccc(C)c1NC(=O)C(C)N (stereo not given) | 1.61% [at 42.5 µM] |  |
| CN1C(=O)N(C)C(O)C1O (stereo not given) | -0.201% |  |
| O=C(O)Cc1ccc(CCNS(=O)(=O)c2ccc(Cl)cc2)cc1 | 1.74% [at 42.5 µM] |  |
| O=C1CC2CC1C1CCCC21 (stereo not given) | 10.1% |  |
| O=C(O)CCCl | 6.67% |  |
| NC(CSCC(=O)O)C(=O)O (stereo not given) | -0.314% [at 42.5 µM] |  |
| Cc1cnc(NS(=O)(=O)c2ccc(N)cc2)nc1 | 4.62% [at 42.5 µM] |  |
| CN1CCN(c2cc3c(cc2F)c(=O)c(C(=O)O)cn3-c2ccc(F)cc2)CC1 | 1.16% [at 42.5 µM] |  |
| O=C(O)COc1nn(Cc2ccccc2)c2ccccc12 | -1.24% [at 42.5 µM] |  |
| CN(C)CCCN1c2ccccc2CCc2ccc(Cl)cc21 |  | inactive |
| O=C(CCCN1CCC(O)(c2cccc(C(F)(F)F)c2)CC1)c1ccc(F)cc1 | -8.78% [at 42.5 µM] |  |
| CCn1nc(C(=O)O)c(=O)c2cc3c(cc21)OCO3 | 0.45% [at 42.5 µM] |  |
| O=C(c1ccccc1)C1CCCCC1 | -4.9% |  |
| COc1ccc2c(c1)CCCC2=O | -2.64% [at 42.5 µM] |  |
| CN1N=C(C(N)=O)CCC1=O | 2.05% [at 42.5 µM] |  |
| N[C@H](C(=O)O)c1ccc(O)cc1 | 0.319% [at 19 µM] |  |

| Compound | activation | outcome |
| --- | --- | --- |
| CCc1nccnc1CC | 1.3% [at 19 µM] |  |
| COC(=O)NN | -0.239% |  |
| CN1CCCC1 | 0.322% |  |
| CCCCCCCCCCCCCCCCC | 2.29% |  |
| COC(=O)c1cc(C(=O)OC)cc(S(=O)(=O)O)c1 | -3.21% |  |
| CC(C)(C)NCCNC(C)(C)C | 1.73% |  |
| O=Cc1cccc([N+](=O)[O-])c1 | -11% |  |
| COC(=O)[C@@H](N)Cc1ccc(O)c(O)c1 | -0.107% [at 42.5 µM] |  |
| CCCCCOC(=O)CCCCC | -5.38% |  |
| CCOC(=O)C(=O)OCC | -0.246% |  |
| O=[N+]([O-])c1ccc(F)cc1F | 0.0036% |  |
| CCCCOCCOCCOCCCC | 0.747% |  |
| C[C@H](NC(CCc1ccccc1)C(=O)O)C(=O)N1CCC[C@H]1C(=O)O (stereo not given in full) | 0.558% [at 42.5 µM] |  |
| C=CCOCC(CC)(CO)COCC=C | -0.326% |  |
| COCCc1ccc(OCC(O)CNC(C)C)cc1 (stereo not given) |  | inactive |
| CCCCCCCCCCCC | 0.656% |  |
| CCCCCCCCCCCCCC=O | -0.504% [at 8.39 µM] |  |
| CC(C)CNCC(C)C | -0.207% |  |
| CC(=O)CC(C)(C)C1CCCCC1 | 3.5% |  |
| CCOC(=O)Nc1ccc(NCc2ccc(F)cc2)nc1N | -4.32% [at 42.5 µM] |  |
